According to PubChem BioAssay AID504332 (National Center for Advancing Translational Sciences (NCATS), 2011):
In all, about 350,000 compounds went through this assay and about 31,000 (8.9%) were called active. Not shown: some 15% with an inconclusive outcome. Calls come from the whole dose curve; as a rule, active = well fitted inhibition curve with a large enough effect; inconclusive = small, poorly fitted or top-dose-only effect; inactive = no such curve, though single readings can be large or run the other way. For the sample, actives were picked, then their nearest neighbours and some compounds at random.

target: Histone-lysine N-methyltransferase EHMT2 (Homo sapiens) (UniProt Q96KQ7); experiment: qHTS Assay for Inhibitors of Histone Lysine Methyltransferase G9a; settings: G9a H3K9 monomethylation, AlphaScreen, 2 h; series mostly up to 59 µM; activity, negative = inhibition: at the top concentration; note: nearly all actives have a fitted effect of over 75% in size
Method in brief: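 AlphaScreen detection with an anti-monomethyl H3K9 antibody quantified product after a 2 h room-temperature reaction containing 500 nM biotinylated H3K9 peptide, 20 µM SAM and 20 nM enzyme, which had been preincubated 15 min with compound.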
% is set by controls: 0 for no effect and ±100 for the full control effect; potency is the fitted concentration of half-maximal effect.

Histone-lysine N-methyltransferase EHMT2 (Homo sapiens), sequence (Q96KQ7 913-1193 limits assumed): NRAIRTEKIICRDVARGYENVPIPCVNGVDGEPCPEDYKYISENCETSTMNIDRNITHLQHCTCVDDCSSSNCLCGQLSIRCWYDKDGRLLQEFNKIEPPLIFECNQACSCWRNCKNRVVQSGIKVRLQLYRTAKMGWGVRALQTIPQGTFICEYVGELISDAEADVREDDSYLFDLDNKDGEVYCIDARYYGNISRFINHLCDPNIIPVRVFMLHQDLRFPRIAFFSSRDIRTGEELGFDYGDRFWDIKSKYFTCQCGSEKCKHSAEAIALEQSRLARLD

activity, negative = inhibition, inactive:
CCCc1nc2ccccc2c(C(=O)OCC(=O)c2ccc3c(c2)NC(=O)CO3)c1CC 16.7% [at 12.7 µM]
CC(C)n1c(SCC(=O)Nc2ccccc2N2CCCCC2)nc2c1c(=O)n(C)c(=O)n2C 5.12%
CC(NC(=O)CN(C)S(=O)(=O)c1ccc(F)cc1)C1CC2CCC1C2 (stereo unspecified) 11.8% [at 12.7 µM]
CN(C(=O)COC(=O)CCCc1c[nH]c2ccccc12)c1c(N)n(Cc2ccccc2)c(=O)[nH]c1=O 16.6%
O=C(Nc1ccc2oc(-c3ccc(O)c(Br)c3)nc2c1)c1cc2ccccc2o1 3.9%
Cc1ccc(NC(=O)CSc2nnc(-c3cnccn3)n2Cc2ccco2)cc1C 7.37% [at 12.7 µM]
Cc1ccc(-c2nn3c(=O)cc(CN4CCN(C(=O)Nc5cccc(C(F)(F)F)c5)CC4)nc3s2)cc1 7.31%
Cc1ccc(-c2nc(CS(=O)(=O)CC(=O)NCc3ccccc3Cl)c(C)o2)cc1 -6.32%
COC(=O)c1c(C)oc2ccc(N(C(=O)Oc3ccccc3)S(=O)(=O)c3ccccc3)cc12 -0.954%
Cc1ccccc1N1CCN(C2CCCN(C(=O)c3cn4c(C)cccc4n3)C2)CC1 (stereo unspecified) 9.34% [at 0.501 µM]
CC(C)n1ncc2c(C(=O)NCc3ccccc3CN(C)C)cc(C3CC3)nc21 -9.59%
Cc1ccc(C(=O)c2ccc(N3CCN(C)CC3)c([N+](=O)[O-])c2)cc1 -20.6%
COc1ccccc1N1CCN(C(=O)C2Cc3ccccc3CN2C(=O)c2ccco2)CC1 (stereo unspecified) 12.2%
COc1ccc(NS(=O)(=O)c2ccc3oc(SCC(N)=O)nc3c2)cc1 -10.5% [at 102 µM]
COC(=O)c1ccc(NC(=O)c2cnn(-c3ccc(Cl)cc3)c2C2CCN(C(=O)OC(C)(C)C)CC2)cc1 -29.6%
CC(=O)N1CCN(C(=O)c2cc(-c3ccc(Cl)s3)nc3ccccc23)CC1 1.51% [at 102 µM]
COc1ccc(-c2cn3c(C)c(C(=O)Nc4cc(C)cc(C)c4)sc3n2)cc1 4.02%
N#Cc1nc(-c2cccc3ccccc23)oc1N 2.47% [at 2.33 µM]
Cc1csc(=O)n1CC(=O)OCC(=O)N(CC(C)C)c1c(N)n(Cc2ccccc2)c(=O)[nH]c1=O 6.53% [at 102 µM]
Cc1ccccc1Nc1nc(N)nc(CN2CCN(c3ccccn3)CC2)n1 -45.5% [at 12.7 µM]
COc1cc(C(=O)NCCS(=O)(=O)N2CCN(c3ccccc3)CC2)cc(OC)c1OC -36.6%
CSc1nc(=O)c2c(n1C)NC(=O)CC2c1ccccc1OC(C)C (stereo unspecified) 6.92%
CCNC(=S)N1CCN(CCN=CC2=C(O)CC(C)(C)CC2=O)CC1 26.3% [at 102 µM]
Cc1cc(OCCCCOc2ccc(C#N)cc2)ccc1[N+](=O)[O-] 30.7% [at 12.7 µM]
Cc1cccc(NC(=O)c2sc3nc(N4CCOCC4)c4c(c3c2N)CCCC4)c1 6.18% [at 0.501 µM]
CCOC(=O)/C=C/C(=O)OCC(=O)NC(c1ccccc1)c1ccccc1 0.236%
CCOC(=O)N1CCC(NC(=O)c2cnn(-c3cccc(C)c3)c2C2CCN(C(=O)OC(C)(C)C)CC2)CC1 -20.7%
COc1ccc(C(=O)NC2CCN(C(=S)Nc3ccccc3)CC2)cc1 -1.57% [at 102 µM]
Cc1n[nH]c(=O)nc1N/N=C/c1cccs1 16.1% [at 102 µM]
Cc1ccsc1/C=N/n1c(=S)[nH]nc(C)c1=O 5.6%
COc1cc(F)c(C2=CC(=O)CC(C)(C)C2)cc1F -4.97% [at 0.501 µM]
CN(Cc1ccccc1F)C(=O)C(Cc1ccccc1)NC(=O)c1ccccc1 (stereo unspecified) 8.33% [at 102 µM]
O=C1c2ccccc2C(=O)N1CCC#Cc1ccc2cc(C3(O)CCCCC3)oc(=O)c2c1 1.05% [at 0.501 µM]
CCOC(=O)c1cc(-c2ccccc2C)n(Cc2cc(C)no2)n1 -5.1% [at 0.501 µM]
CC(=O)C[C@@H](O)CC(=O)[C@H]1OC(=O)CCCCCCc2ccccc21 7.19% [at 0.501 µM]
Cc1nnc(NC(=O)CSc2nc3c([nH]c4ccccc43)c(=O)n2-c2cccc(Cl)c2)s1 6.79%
CCOc1ccc2nc(Nc3nc4ccc(NC(C)=O)cc4s3)sc2c1 -13.6%
CC(=O)c1cccc(NC(=S)N2CCCC2)c1 9.21% [at 102 µM]
COc1ccc(CCN(Cc2cc3cccc(C)c3[nH]c2=O)C(=O)N2CCCC2)cc1OC -36.8% [at 12.7 µM]
COc1cc(OC)cc(-c2nc3nc(C)c(CCC(=O)Nc4ccccc4)c(C)n3n2)c1 -2.91%
O=C(NCc1cccnc1)c1cc(S(=O)(=O)N2CCOCC2)c(Cl)cc1Cl -2.17% [at 2.33 µM]
CC(C)C(=O)NCC(c1cccs1)S(=O)(=O)c1ccc(F)cc1 (stereo unspecified) -1.3% [at 102 µM]
COc1ccc(-c2nc(CN3CCC(C(=O)NCCN(CC(C)C)CC(C)C)CC3)c(C)o2)cc1OC -43.1%
Cc1ccc(OCCNC(=O)CNC(=O)c2ccc(C)c(C)c2)cc1 24.7% [at 2.33 µM]
CCOc1ccc(CCNC(=O)c2c(C)oc3ncn(C)c(=O)c23)cc1 1.36%
CCOc1cc(/C=C(\C#N)C(=O)Nc2ccccc2C)ccc1OCc1cc(=O)n2nc(CC)sc2n1 -7.24%
Cc1nonc1C(=O)N/N=C/c1ccc(O)cc1 15.7%
Cc1ccc(C)c(N2CCN(C(=O)Cn3ncn4cccc4c3=O)CC2)c1 -1.09% [at 102 µM]
CC(C)[C@@H]1NC(=O)c2cc([N+](=O)[O-])cc(I)c2NCCC[C@@H](C(=O)NC(CC(=O)O)C(N)=O)NC(=O)[C@H](CO)NC1=O (stereo partly specified) -1.59% [at 102 µM]
CC1CCCCC12NC(=O)N(CC(=O)Nc1ccc(S(=O)(=O)Nc3ncccn3)cc1)C2=O (stereo unspecified) -10.5% [at 12.7 µM]
COc1cccc(CNC(=O)c2cc(=O)[nH]c3ccc(S(=O)(=O)N4CCCCC4)cc23)c1 -2.46%
COc1ccc(Cl)cc1NC(=O)CN(C)C(=O)c1cc(-c2cccs2)nn1-c1ccccc1 8.22% [at 0.501 µM]
CC1CCCN(c2nc3c(S(=O)(=O)c4ccc(C(C)C)cc4)nnn3c3ccsc23)C1 (stereo unspecified) 6.43%
Cc1cn(C)c(CC(=O)NCc2ccccc2)c1C(=O)O 0.148%
CC(C)c1ccc(/C=C/C(=O)NCCCN2CCOCC2)cc1 13.3%
Cc1cc(-c2n[nH]c(=S)n2/N=C/c2ccco2)n[nH]1 -104% [at 12.7 µM]
O=C(/C=C/c1ccccc1)Nc1cc(-c2nc3cc(Cl)ccc3o2)ccc1Cl 10.9%
O=C(Nc1ccc(-c2nc3cc(NC(=O)c4ccccc4Cl)ccc3o2)cc1)c1ccccc1Cl 1.33%
CCCN(CCC)C(=O)C(Cc1ccccc1)NS(=O)(=O)c1ccc2c(c1)c(=O)n(C)c(=O)n2C (stereo unspecified) -5.06%
COc1ccc(NC(=O)c2sc3nc[nH]c(=O)c3c2C)cc1 8.43%
O=C(Cn1nc(C(F)(F)F)c2c1CCCC2)Nc1ccc(Cl)cc1 2.55%
C=CCOc1ccc(/C=C2\SC(=S)N(CCC(=O)O)C2=O)cc1 -6.64%
COc1ccc(-c2cc(C(=O)NCCCN3CCOCC3)no2)cc1 14.1% [at 102 µM]
Cc1ccc(COc2ccc(/C=N/NC(=O)CN3CCCCC3)cc2)cc1 -11.8% [at 102 µM]
Cc1ccc2c(=O)c(C(=O)c3ccc(F)cc3)cn(CC(=O)NC3CCCCC3)c2n1 -25.3%
Cc1ccc(S(=O)(=O)NCCNC(C)c2ccc(Br)cc2)cc1 (stereo unspecified) -1.1% [at 12.7 µM]
CC12CCC(=O)N1C(C(=O)NCCN1C(=O)S/C(=C\c3ccccc3F)C1=O)CS2 (stereo unspecified) -5.94% [at 12.7 µM]
COCCNC(=O)C(c1ccc(C)o1)N(Cc1ccccc1)C(=O)Cn1nnc2ccccc21 (stereo unspecified) 9.42%
COC(=O)C1(C)CC1(c1ccccc1)c1ccccc1 (stereo unspecified) 48.6% [at 102 µM]
COc1cccc(CNC(=O)CN2C(=O)CCc3cc(S(=O)(=O)N4CCOCC4)ccc32)c1 23.9%
COc1ccccc1OCC(=O)Nc1ccccc1C(=O)NC1CC1 -4.61% [at 0.501 µM]
O=C(Nc1ccccc1)N1CCC(C(=O)N2CCN(Cc3ccccc3)CC2)CC1 9.4% [at 12.7 µM]
CC(C)OC(=O)C(C#N)c1nc2ccccc2nc1N1CCN(Cc2ccccc2)CC1 (stereo unspecified) 53%
CCc1ccc(NC(=O)c2nn(-c3ccc(C)cc3)c(=O)n(C)c2=O)cc1 -3.54%
CCc1ccccc1NC(=O)CSc1nnc(-c2ccccc2)c(-c2ccccc2)n1 -39.3%
Cc1ccc(N2CC(C(=O)N3CCC4(CC3)CC(=O)c3ccccc3O4)CC2=O)cc1C (stereo unspecified) 6.18% [at 0.501 µM]

Potency, active:
O=C(CSc1nnc(-c2cccs2)n1-c1ccccc1)N1CCN(C(=O)c2ccco2)CC1 7.08 µM
COc1ccc(C(=O)Oc2ccc(-c3nnco3)cc2)cc1S(=O)(=O)N1CCOCC1 50.1 µM
CCN(CC)S(=O)(=O)c1ccc(N2CCCC2)c(NS(=O)(=O)c2cccs2)c1 28.2 µM
Cc1ccc(/C=C/C(=O)Nc2ccc([N+](=O)[O-])c(NC(=O)/C=C/c3ccc(C)o3)c2)o1 22.4 µM
CCCCc1nc2ccccc2c(NC(=O)CN2CCN(C)CC2)c1CCC 10 µM
O=c1[nH]c(=O)n(Cc2ccco2)c2c1C(C(F)(F)F)(C(F)(F)F)N=C(c1ccco1)N2 50.1 µM
Cc1cc(C)nc(S/C=C/C(=O)c2ccccc2)n1 22.4 µM
CC(c1nnc(SCC(=O)Nc2sccc2C#N)n1-c1ccc(Cl)cc1)N(C)C (stereo unspecified) 50.1 µM
CC(C)c1ccc(C2C(C(=O)c3ccco3)=C(O)C(=O)N2CC2CCCO2)cc1 (stereo unspecified) 44.7 µM
CCOc1ccc(Cn2c(SCCCCC#N)nc3c2c(=O)n(C)c(=O)n3C)cc1OCC 35.5 µM
Oc1ccc(C2Nc3cccc4cccc(c34)N2)cc1 25.1 µM
CCn1c2ccccc2c2nnc(SCC(=O)O)nc21 10 µM
COc1ccc(N2CCN(C(=O)COC(=O)c3cccc(S(=O)(=O)Nc4ccccc4OC)c3)CC2)cc1 15.8 µM
CCOc1ccc(C(=O)Nc2cc(Cl)ccc2-n2cncn2)cc1OC 15.8 µM
COc1ccc(OC)c(-n2cc3c(=O)n(C)c(=O)n(C)c3c2)c1 50.1 µM
CCN1CCN(CCCCOc2ccccc2F)CC1 10 µM
CN(C)[C@@H]1C(=O)C(C(N)=O)=C(O)[C@@]2(O)C(=O)C3=C(O)c4c(O)ccc(Cl)c4[C@@H](O)[C@H]3C[C@@H]12 7.94 µM
Cc1ccnc(N2C(=O)c3ccccc3C2Nc2ccc3c(c2)OCCO3)c1 (stereo unspecified) 79.4 µM
Cc1cccc(COc2ccccc2/C=N/Nc2ccc([N+](=O)[O-])cc2)c1 2.51 µM
CN(C)CCCN(C(=O)COc1ccccc1)c1nc2c(Cl)cccc2s1 31.6 µM
